GPR151 activ: activates the human receptor GPR151; PathHunter beta-arrestin GPR151 cells, luminescence; activation, % at 11.2 µM; 650,000 compounds, 1% hits; AID 1508602; in the data active = activation above about 4.9%;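 also: 0% = median of compound wells and 100% = cells with positive control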
Target sequence (Q8TDV0 whole entry, looked up): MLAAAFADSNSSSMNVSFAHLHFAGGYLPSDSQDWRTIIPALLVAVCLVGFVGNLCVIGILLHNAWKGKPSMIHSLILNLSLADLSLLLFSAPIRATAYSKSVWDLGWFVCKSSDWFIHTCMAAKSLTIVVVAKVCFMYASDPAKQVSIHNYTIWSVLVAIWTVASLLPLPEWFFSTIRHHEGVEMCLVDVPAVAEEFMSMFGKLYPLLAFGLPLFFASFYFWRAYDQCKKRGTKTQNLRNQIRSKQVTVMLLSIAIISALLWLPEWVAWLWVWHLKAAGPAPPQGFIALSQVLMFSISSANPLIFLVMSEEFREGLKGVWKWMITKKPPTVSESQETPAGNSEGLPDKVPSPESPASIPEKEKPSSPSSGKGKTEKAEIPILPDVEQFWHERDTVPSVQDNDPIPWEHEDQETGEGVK
FBW7 act: human FBW7 E3 ligase activation, primary screen; AlphaScreen FBW7–phospho-cyclin E peptide binding, activator screen; normalized activity (activation), % at 26.1 µM; Q969H0; 650,000 compounds, 0.13% hits; in the data active = normalized activity above about 1.9%;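 also: purified mutant Fbw7 with reduced substrate affinity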
MITF primary: inhibitors of human MITF; inhibition, % at 2.6 µM; AlphaScreen MITF homodimerization, bead proximity signal; O75030; AID 1259374; 650,000 compounds, 0.91% hits; in the data active = inhibition above about 50%;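 also: 0% = vehicle wells with protein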
TEAD-YAP inh: TEAD-YAP interaction inhibition; AID 1259422; HEK-TIYL cells, TEAD-Gal4/YAP UAS-luciferase luminescence; 640,000 compounds, 1.4% hits; inhibition, % at 9.12 µM; in the data active = inhibition above about 32%;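 also: 0% = median of test compound wells and 100% = reference inhibitor wells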
GPR151 confirm: human GPR151 activation, confirmation screen | shares compounds with GPR151 activ | GPR151 PathHunter beta-arrestin cells, luminescence, 90 min; % of EA-reagent control over plate median | activation, % at 11.2 µM | 6,700 tested, under 10 active;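 active = mean percent activation across replicates above the confirmation screen cutoff of 4.91%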
GPR119 counter: activates human GPR119 in a GPR151 counter-screen; shares compounds with GPR151 activ; GPR119 PathHunter beta-arrestin cells, luminescence, 90 min; 0 = compound-well median, 100 = enzyme-acceptor control; activation, % at 11.2 µM; 6,700 compounds, 0.3% hits; AID 1508611;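 active = mean percent activation in the counterscreen above 29.09%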;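 also: counterscreen on off-target GPR119 to flag nonselective hits from the GPR151 activator screen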
The depositor's hits bear a star; / = not tested or not shown. Compounds with a hit are over-represented: about 3.5% of the library has one in this group of screens.

SMILES	GPR151 activ	FBW7 act	MITF primary	TEAD-YAP inh	GPR151 confirm	GPR119 counter
O=C(N/N=C/c1cc(Br)ccc1F)c1cccs1	0.1	0.0	-1.6	-50.1	/	/
O=C(Cn1nnc(-c2ccc(NC(=O)c3cnccn3)cc2)n1)NCCc1ccccc1	0.5	-0.2	-9.1	-4.0	/	/
COc1cc(Cl)cc(/C=C2\SC(=O)N(CC(=O)Nc3ccccc3F)C2=O)c1O	2.8	-0.1	5.7	-7.5	/	/
O=C(CCC1(Cc2ccc3c(c2)OCO3)CCC(=O)N1)NCc1cnn(-c2ccccc2)n1 (configuration not stated)	7.1*	0.0	2.3	9.9	0.7	5.6
COc1cc2cc(C#N)c(SCC(=O)N3CCOCC3)nc2cc1OC	1.6	-0.2	-7.2	-3.0	/	/
CCOc1ccccc1-n1nnnc1SCC(=O)NC(C)(C)C	6.9*	0.0	-1.5	2.6	1.3	2.5
COc1ccc(OCC(=O)N/N=C/c2cc3c(cc2[N+](=O)[O-])OCO3)cc1	10.2*	-0.1	-1.2	-6.1	-0.4	-14.7
CCN1CCc2c(sc(NC(=O)c3ccc(S(=O)(=O)N4CCCC(C)C4)cc3)c2C(=O)OC)C1 (configuration not stated)	5.3*	0.0	7.9	2.1	2.3	15.1
CCN1CCN(C(C)C(=O)Nc2ncc(C)s2)CC1 (configuration not stated)	7.0*	0.0	15.9	3.8	1.1	12.5
CN(C)S(=O)(=O)c1ccc(Cl)c(NC(=O)CN2CCNC(=O)C2)c1	5.2*	0.2	-14.1	-7.6	0.4	7.1
CC(C)CNC(=O)c1ccccc1Cl	-0.1	-0.3	2.7	-9.9	/	/
COc1ccc(C2c3[nH]c4ccccc4c3CCN2C(=O)CNC(C)=O)c(C)c1C (configuration not stated)	-0.5	0.0	-6.6	3.9	/	/
Cc1nc2c(-c3ccccc3)c(C)nn2c(C)c1CCC(=O)NCCN1CCOCC1	7.6*	0.1	-3.6	0.9	-0.7	-7.4
CC(C)(C)c1ccc(-c2ccc(OCCN3CCOCC3)nc2)cc1	5.8*	-0.6	-1.9	58.2*	-0.8	4.0
Cc1ccccc1OCC(=O)NCC(=O)OCC(=O)c1ccc(C)c([N+](=O)[O-])c1	3.6	0.1	3.6	-6.8	/	/
O=C(O)c1ccc(Cn2cnc3scc(-c4ccccc4)c3c2=O)cc1	5.2*	0.0	-0.4	-0.8	0.2	7.2
CCOC(=O)COc1ccc2c(oc(=O)c3ccccc32)c1C	-0.7	-0.1	-4.7	4.8	/	/
CC(=O)Nc1ccc(NC(=O)C(C)Sc2ccc(Cl)cc2)cc1 (configuration not stated)	1.6	-0.8	6.8	0.6	/	/
Cc1cc(/C=C(\C#N)C(=O)NCCCn2ccnc2)cc(C)c1O	0.5	-0.1	-4.6	-8.1	/	/
Cc1cccc(N2CCN(S(=O)(=O)c3ccc4c(c3)C(C)(C)C(=O)N4C)CC2)c1C	-0.2	-0.3	32.2	4.8	/	/
CSc1ccccc1C(=O)Nc1ccc2c(c1)CC(=O)N2	5.3*	-0.1	5.8	5.9	-0.2	-2.6
O=C(CC1C(=O)NCCN1Cc1ccc2ccccc2c1)NC1CCCCCC1 (configuration not stated)	9.5*	-0.1	-2.5	-2.0	-1.6	-19.4
COc1ccc(CN[C@H]2C[C@H]3C(=O)N[C@H](CC(C)C)C(=O)N3C2)cc1	5.1*	-0.2	6.2	-5.1	0.0	10.4
N/C(CC(=O)NC1CCCCC1)=N\OCC(=O)NC(c1ccccc1)c1ccccc1	1.2	0.0	12.0	9.1	/	/
c1cncc(CSc2ccc(-c3cccnc3)nn2)c1	7.0*	0.3	4.3	-18.6	1.3	5.7
SMILES	GPR151 activ	FBW7 act	MITF primary	TEAD-YAP inh	GPR151 confirm	GPR119 counter
Cc1oc(-c2ccccc2)nc1C(=O)O	5.0*	0.1	-5.6	1.6	1.0	-2.5
Cc1ccc(S(=O)(=O)N2CCC(c3nc(-c4ccccc4C)no3)CC2)cc1	6.2*	0.2	13.4	13.7	-0.5	-9.9
CC(C)c1ccc(C(NC(=O)C2CCCCC2)c2ccc3cccnc3c2O)cc1 (configuration not stated)	1.5	0.9	4.5	19.3	/	/
O=C(Nc1ccc(C(=O)N2CCOCC2)cc1)c1ccccc1I	1.2	0.1	6.4	1.3	/	/
O=C(NC1CCCCC1)NC1(C(=O)NCc2cccnc2)CCCCC1	0.8	0.2	-2.3	10.2	/	/
O=c1[nH]c(=O)n(-c2ccccc2Cl)c(O)c1C=NCCCn1ccnc1	4.9*	0.1	19.3	6.2	-0.4	-2.5
Cc1ccccc1C(=O)n1cnc2cc([N+](=O)[O-])ccc21	7.1*	-0.2	-259.3	7.2	0.7	-1.3
Cc1ccsc1CCNc1c(-c2ccccc2)c(=O)c1=O	5.2*	0.1	11.6	9.2	0.8	10.4
C/C(CC(=O)Nc1ccccc1Cl)=N\NC(=O)c1ccncc1	9.1*	-0.2	-2.2	8.8	-1.2	-10.4
Cc1ccc(CN[C@H]2C[C@H]3C(=O)N[C@H](Cc4ccccc4)C(=O)N3C2)c(C)c1	-0.7	-0.1	8.3	-7.3	/	/
Cc1cc(=O)oc2cc(OC(=O)C(C)C)ccc12	-1.1	0.1	12.2	-4.6	/	/
CNS(=O)(=O)c1cccc(C(=O)OCC(=O)c2cc(C)n(Cc3ccco3)c2C)c1	-0.8	0.6	-5.0	-27.0	/	/
CCCOC(=O)CN1C(=O)C2C3c4ccccc4C(c4ccccc43)C2C1=O (configuration not stated)	5.0*	0.1	16.4	4.0	-0.9	-15.0
C=CCNC(=O)C(C)N(c1ccc(C)cc1)S(C)(=O)=O (configuration not stated)	-1.6	-0.1	0.4	4.7	/	/
COc1ccc2c(c1)CC(c1nc3cc(-c4ccncc4)ccc3c(=O)[nH]1)CO2 (configuration not stated)	0.9	0.4	19.3	-1.8	/	/
COCc1ccc(-c2nccnc2NS(=O)(=O)c2ccc(OC)c(OC)c2)cc1	-0.7	-0.3	5.0	6.3	/	/
O=C(NNC(=O)c1nn(-c2ccc(Cl)cc2)cc1O)c1ccccc1F	0.6	-0.4	28.1	15.5	/	/
Cc1ccc(C(=O)[C@@H]2[C@@H](c3ccccc3)C(C#N)(C#N)[C@H]3C=Cc4ccccc4N23)cc1	0.3	-0.2	-6.9	-12.6	/	/
CCOc1ccc(-n2cc(-c3ccccc3)c3c(N4CCCC4)ncnc32)cc1	-1.2	-0.1	1.1	0.2	/	/
Cc1[nH]c2ccccc2c1C(c1ccncc1)N1CCC(C)CC1 (configuration not stated)	-0.3	-0.2	-1.4	-2.5	/	/
COc1cccc(/C=N/NC(=O)C2COc3ccccc3O2)c1 (configuration not stated)	0.2	-0.1	10.3	10.4	/	/
COc1ccc(/C=N/NC(=O)CNc2ccc3ccccc3c2)cc1OC	5.9*	0.1	10.9	-3.9	-0.2	-2.6
Cc1cc(OCC(=O)n2cnc3ccccc32)ccc1[N+](=O)[O-]	-0.6	0.2	12.5	4.1	/	/
CCCNC(=O)NC(=O)CN1C(=O)c2ccccc2S1(=O)=O	0.7	0.1	3.1	2.3	/	/
O=C(O)c1cc(N2C(=O)C3C4C=CC(C4=C(c4ccccc4)c4ccccc4)C3C2=O)ccc1Cl (configuration not stated)	5.1*	-0.1	-5.9	1.2	-0.1	5.1
